# From PubChem BioAssay
# Hits are enriched below; roughly 3.5% of the tested compounds scored in any of these assays.
# Anthrax LF inh2 – Bacillus anthracis LF protease inhibitors, primary screen, biochemical, multiplex microsphere, MLPCN library. multiplex microsphere protease cleavage assay. inhibition, % at 10 µM. hit rate 0.12% among 360,000; in the data active = inhibition above about 30%; note: plate controls were buffer without enzyme for full effect and enzyme alone for no effect
# Target sequence (P15917 whole entry, looked up): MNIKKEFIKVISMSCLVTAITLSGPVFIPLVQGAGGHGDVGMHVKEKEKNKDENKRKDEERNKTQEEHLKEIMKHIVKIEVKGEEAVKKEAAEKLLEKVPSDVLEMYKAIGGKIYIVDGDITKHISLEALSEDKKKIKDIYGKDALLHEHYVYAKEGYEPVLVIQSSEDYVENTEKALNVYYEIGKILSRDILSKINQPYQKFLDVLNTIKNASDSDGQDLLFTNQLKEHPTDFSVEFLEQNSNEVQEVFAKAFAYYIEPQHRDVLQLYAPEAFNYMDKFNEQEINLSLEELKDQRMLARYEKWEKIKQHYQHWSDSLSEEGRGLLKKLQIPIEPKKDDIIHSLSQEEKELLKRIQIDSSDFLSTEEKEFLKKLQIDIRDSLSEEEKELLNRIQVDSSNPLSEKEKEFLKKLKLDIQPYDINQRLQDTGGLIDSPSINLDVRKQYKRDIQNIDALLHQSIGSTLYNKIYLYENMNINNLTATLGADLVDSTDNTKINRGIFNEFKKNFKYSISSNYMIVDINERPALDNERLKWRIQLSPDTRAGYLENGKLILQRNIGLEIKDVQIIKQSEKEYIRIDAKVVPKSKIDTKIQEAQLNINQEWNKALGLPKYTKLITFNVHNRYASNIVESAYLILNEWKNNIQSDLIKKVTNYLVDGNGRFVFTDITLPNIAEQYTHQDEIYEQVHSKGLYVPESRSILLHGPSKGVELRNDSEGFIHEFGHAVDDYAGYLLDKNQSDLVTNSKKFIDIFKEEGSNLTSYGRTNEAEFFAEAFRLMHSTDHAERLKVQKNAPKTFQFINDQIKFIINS
# Bead autofluor – compound fluorescence in toxin protease inhibitor counterscreen. AID 624483. fluorescence intensity (concentration not given with the values). hit rate 3.1% among 360,000. compound autofluorescence counterscreen, microsphere flow cytometry; active compounds read high; in the data active = fluorescence intensity above about 16000
# BoNT-F LC inh – BoNT/F light chain protease inhibitors, primary screen, biochemical, flow cytometry, MLPCN library; hit rate 0.22% among 360,000; Multiplex microsphere protease cleavage assay; Botulinum neurotoxin type F light chain protease (Clostridium botulinum); AID 588497, 2011; inhibition, % at 10 µM; in the data active = inhibition above about 35%, passing the limit was not always enough; note: plate controls were buffer without enzyme for full effect and enzyme alone for no effect
# BoNT A protease – BoNT/A light chain protease inhibitors, primary screen, biochemical, flow cytometry, MLPCN library; inhibition, % at 10 µM; Botulinum neurotoxin type A light chain protease (Clostridium botulinum A str. ATCC 3502); hit rate 0.17% among 360,000; multiplex microsphere protease substrate cleavage; AID 588499, 2011; in the data active = inhibition above about 30%; note: plate controls were buffer without enzyme for full effect and enzyme alone for no effect
# BoNT-A LC CP2 – BoNT/A light chain protease inhibitors, confirmation, biochemical, flow cytometry, cherry pick 2 | shares compounds with BoNT A protease | multiplex microsphere protease cleavage assay | inhibition, % at 10 µM | hit rate 10% among 150; in the data active = inhibition above about 24%
# Anthrax LF CP2 – Bacillus anthracis LF protease inhibitors, confirmation, biochemical, multiplex microsphere; shares compounds with BoNT A protease; hit rate 7% among 150; inhibition, % at 10 µM; AID 602327, 2012; multiplex microsphere protease cleavage assay
# BoNTF LC inh 2 – BoNT/F light chain protease inhibitors, confirmation, biochemical, flow cytometry, cherry pick 2; multiplex microsphere protease cleavage assay; shares compounds with BoNT A protease; inhibition, % at 10 µM; AID 602336, 2012; hit rate 7% among 150
# * marks the source's active call; other numbers are inactive results; / = no result given. Cut-off read from the data, not from the text of the source, unless noted: active = inhibition above about 25%; inactive = the rest.
SMILES,Anthrax LF inh2,Bead autofluor,BoNT-F LC inh,BoNT A protease,BoNT-A LC CP2,Anthrax LF CP2,BoNTF LC inh 2
CCOc1nc(OCC)c2[nH]c(C(=O)O)c(Br)c2n1,-1,4188,4,0,/,/,/
Cc1cc(C)cc(C(=O)NCC(=O)OCC(=O)NC2CC2)c1,-10,4022,0,0,/,/,/
NS(=O)(=O)c1ccc(CCNC(=O)COC(=O)CCc2c[nH]c3ccccc23)cc1,-2,3007,-13,-1,/,/,/
Cc1ccc(S(=O)(=O)NCc2ccc3[nH]c(C)cc3c2)cc1,0,4738,-42,20,1,-1,3
COc1ccccc1Cc1c(-c2ccc(C)cc2)nc2cc(C)c(Br)c(C)n12,4,4617,-2,2,10,7,19
CCOc1ccccc1N(C)C(=O)c1cc2c(=O)n(CC)c3ccccc3c2s1,2,3097,4,0,/,/,/
COc1ccccc1CNC(=O)c1ccc(NS(C)(=O)=O)cc1,3,6854,-18,-1,/,/,/
CC(C)Cc1ccc(C(C)C(=O)OCC(=O)c2c[nH]c3ccccc23)cc1 (stereo unspecified),-1,11396,3,0,2,-1,6
c1ccc(CCCN2CCN(CCOC(c3ccccc3)c3ccccc3)CC2)cc1,-1,5680,2,0,/,/,/
Cc1cc2nc(-c3cccc(Br)c3)c(Cc3cccc(Cl)c3)n2c(C)c1Br,-5,5299,-8,0,12,3,45*
CCCCC[C@H](C)N1C[C@@H](COCc2ccccc2)Oc2cc(N3CCC[C@H]3C(N)=O)ccc2S1(=O)=O,5,4194,-5,-1,/,/,/
Cc1cc(Br)ccc1SCC(=O)OCC(=O)Nc1ccc2[nH]c(=O)[nH]c2c1,36*,3972,62*,11,2,0,12
Cc1ccnc(N2CCC(C(=O)NCc3ccc(F)cc3)CC2)n1,3,4828,-2,0,/,/,/
Cc1cccc(C(=O)OCC(=O)c2c(C)[nH]c3ccccc23)c1O,-5,4168,2,-1,0,1,1
CN(C)CCNc1ncnc2c1ncn2[C@H]1CN(Cc2ccco2)C[C@@H](CO)O1,-5,3736,-3,-1,/,/,/
CCCN(CCC)S(=O)(=O)c1ccc2c(c1)CCCN2C(C)=O,-1,3333,-6,-1,/,/,/
